Assay results as given in PubChem BioAssay AID431 (Sanford-Burnham Center for Chemical Genomics, 2006).
The campaign covered roughly 63,000 compounds. About 1,100 (1.7%) were called active. The list comes from a sample in which actives are over-represented; it also holds similar structures and randomly drawn compounds. Measured potencies and affinities stand elsewhere. Values without a mark were called inactive.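 Rule for the calls: active = compounds whose percent cytotoxicity in the single-dose primary screen, scaled between solvent and toxic-drug controls, exceeds 50; inactive = the rest.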

Assay: cytotoxicity in KRAS-transformed pancreatic duct cells, primary screen, cell-based, fluorescence, HTS (AID 431);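 note: 0% = DMSO solvent wells and 100% = doxorubicin-treated wells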
Details: HPDE-C7K KRASV12 cells, Alamar Blue viability, 48 h; at 10 µM; stronger effect = higher value

In order of rising cytotoxicity:
1. O=C(O)COc1ccc2nsnc2c1Cl  -27.6%
2. N#Cc1ccsc1NC(=O)CSc1ncn[nH]1  -18.4%
3. COc1ccc(N(CC(=O)Nc2ccc(C)cn2)S(=O)(=O)c2c(C)noc2C)cc1  -11.9%
4. COc1cc(CC(=O)NCc2ccc3c(c2)OCO3)cc(OC)c1OC  -11.8%
5. CCCCOc1ccc(C(=O)NC)cc1  -11.7%
6. CCOC(=O)c1sc2nc(CSc3nc4ccccc4n3CC)[nH]c(=O)c2c1C  -11.3%
7. CCc1nnc(NC(=O)OCc2ccccc2)s1  -11.2%
8. CCC(Sc1nc(=O)cc(N)n1CCc1ccccc1)C(=O)Nc1cc(C)on1 (stereo not drawn)  -10.3%
9. CCOc1ccccc1Oc1ccc(C(F)(F)F)cn1  -8.8%
10. COCCNC(=O)CSc1nc(-c2ccc(OC)c(OC)c2)cc(C(F)(F)F)n1  -8.7%
11. O=C(COc1nncc2ccccc12)NCCC1=CCCCC1  -7.1%
12. O=C(Cc1cn2ccsc2n1)Nc1nc2c(s1)CN(Cc1ccccc1)CC2  -6.3%
13. CCN(CC)c1ccc(NC(=O)c2cc3ccccc3o2)c(C)c1  -6%
14. O=C(Nc1cccnc1)c1ccc(Cl)c(S(=O)(=O)N2CCCCCC2)c1  -5.1%
15. C=CCOc1ccccc1/C=N/O  -4.8%
16. CCN1C(=O)CS/C1=N\c1nccs1  -4.6%
17. CCCCOc1ccc(C(=O)N2CCC(C)CC2)cc1  -4.4%
18. COc1ccccc1NC(=O)c1ccc(Cl)c(S(=O)(=O)N2CCOCC2)c1  -3.3%
19. Cc1cc(-c2ccccc2)nc(=O)[nH]1  -3%
20. Cc1cc(C)n(-c2nc3nonc3nc2-n2nc(C)cc2C)n1  -2.4%
21. C=CCn1c(O)c(C2=c3ccccc3=NC2=O)s/c1=N/c1nccs1  -2.3%
22. O=C(NCCc1ccc(Cl)cc1)C1CCN(S(=O)(=O)N2CCCC2)CC1  -2.3%
23. Cc1ccc(C(C)NC(=O)c2c(C)noc2C)cc1C (stereo not drawn)  -2.1%
24. CCn1c(=O)cc(OCC(=O)N2CCN(C(=O)c3ccco3)CC2)c2ccccc21  -0.6%
25. COc1ccccc1C(=O)Nc1nc2ccc(S(C)(=O)=O)cc2s1  -0.1%
26. Cc1ccc(CNc2oc(-c3cccs3)nc2C#N)cc1  0.3%
27. CCN=C1SC(C(N)=O)CC(=O)N1CC (stereo not drawn)  0.6%
28. C=CCOC(=O)C1=C(C)NC(C)=C(C(=O)OCC=C)C1c1ccc(O)cc1  1.1%
29. CCn1cc(/C=C(/C#N)S(=O)(=O)c2ccccc2)cn1  2.3%
30. Cn1c(=O)c2ccccc2n(Cc2ccccc2F)c1=O  2.5%
31. CCN1CCN(c2ncnc3c2sc(=S)n3-c2ccccc2)CC1  2.5%
32. Cc1cccc(C)c1OCC(=O)Nc1cccc(NC(=O)c2ccco2)c1  2.8%
33. CS(=O)(=O)c1ccc2nc(NC(=O)c3cccs3)sc2c1  3%
34. O=C1CN(C(=O)c2ccc(Br)o2)C(c2ccccc2)c2cc(F)ccc2N1 (stereo not drawn)  3%
35. N#Cc1nc(-c2cccs2)oc1NCc1ccccc1  3.2%
36. CC(=O)Nc1ccc(C(=O)CSc2nnc(Cn3nnc4ccccc43)n2C)cc1  3.6%
37. COCCN(CC(=O)NCc1ccccc1)C(=O)CCC(=O)Nc1ccccn1  4.7%
38. CCOc1ccccc1OCC(=O)O  6.8%
39. CCCCNS(=O)(=O)c1ccc2nc(SCC(=O)c3ccc(C#N)cc3)[nH]c2c1  10.9%
40. CN1C(=O)CC(C(=O)Nc2ccc(F)cc2)SC1=Nc1ccc2c(c1)OCO2 (stereo not drawn)  12.5%
41. Cc1cccc(OCCCc2c(C)n[nH]c2C)c1  12.8%
42. Cn1nnnc1SCC(=O)N1CCN(c2cccc(Cl)c2)CC1  14.5%
43. O=C1N=c2ccccc2=C1c1sc(=S)n(CC2CCCO2)c1O (stereo not drawn)  20.6%
44. O=C(Cc1cn2ccsc2n1)Nc1nc2c(s1)CCCC2  23.2%
45. COc1cc(CC(=O)Oc2ccc3c(c2)OCO3)cc(OC)c1OC  27.3%
46. CCOC(=O)N1CCN(Cc2nc(N)nc(Nc3ccc(Oc4ccccc4)cc3)n2)CC1  28%
47. COc1ccc(N2CCN(CC(=O)Nc3nc4c(s3)CC(C)CC4)CC2)cc1 (stereo not drawn)  32.4%
48. CCOC(=O)Cn1c(-c2nonc2NC(=O)c2ccccc2F)nc2ccccc21  41%
49. COC(=O)c1ccccc1NC(=O)Cn1c(-c2nonc2N)nc2ccccc21  41.3%
50. N#CCCn1c(-c2nonc2NC(=O)c2ccccc2Cl)nc2ccccc21  41.9%
51. CCCCOc1ccccc1NC(=O)Cn1c(-c2nonc2N)nc2ccccc21  42.3%

For `CC(C)n1nc(C(=O)Nc2nc3ccc(S(C)(=O)=O)cc3s2)c2ccccc2c1=O`, the cytotoxicity was 53.7% (active).
With `CCCCNS(=O)(=O)c1ccc2nc(SCC(=O)Nc3sccc3C#N)[nH]c2c1` the cytotoxicity was 80.6% (active).
In the case of `CCCCOc1ccc(C(=O)OC2CC(C)N(C)CC2C)cc1` (stereo not drawn), the cytotoxicity is reported as 81.6% (active).
With `C=CCn1c(O)c(C2=c3ccccc3=NC2=O)sc1=Nc1ccc(O)cc1` the cytotoxicity was 117% (active).
With `COc1cc([C@@H]2c3cc4c(cc3[C@H](O)[C@H]3COC(=O)[C@H]23)OCO4)cc(OC)c1OC` the cytotoxicity was 70% (active).
For `CCCCn1c(-c2nonc2NC(=O)c2ccccc2Cl)nc2ccccc21`, the cytotoxicity was 53.9% (active).
For `CCOC(=O)c1ccccc1NC(=O)Cn1c(-c2nonc2N)nc2ccccc21`, the cytotoxicity was 58.5% (active).
For `N#Cc1nc(-c2cccs2)oc1NCCc1ccccc1`, the cytotoxicity was 50.3% (active).
With `COc1ccc(NC(=O)c2ccc(Cl)c(S(=O)(=O)N3CCc4ccccc4C3)c2)cn1` the cytotoxicity was 80% (active).
For `N#CC(C#N)=c1ccc2c(c1)N1C3=C(CCCC3)CC3CCCCC31N=2` (stereo not drawn), the cytotoxicity was 71.7% (active).
With `N#C/C(C(N)=O)=c1/ccc2c(c1)N1C3=C(CCCC3)CC3CCCCC31N=2` (stereo not drawn) the cytotoxicity was 66.4% (active).
In the case of `CC(C)(C)C1CCc2nc(NC(=O)Cc3cn4ccsc4n3)sc2C1` (stereo not drawn), the cytotoxicity is reported as 52.5% (active).
